Compound activity: PubChem BioAssay, National Center for Advancing Translational Sciences (NCATS)
Compounds with a hit are over-represented: about 11% of the library has one in this group of screens.
VDR inhibitor – blocks the human vitamin D receptor. actives 0.93% (n = 400,000). Potency, µM, for inactives: max response, negative = inhibition, most hits filed as inhibitors. P11473. VDR-SRC2-3 peptide fluorescence polarization, 2 h; note: % is set by controls: 0 for no effect and ±100 for the full control effect
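Signal is fluorescence polarization, reporting how far test compounds block the interaction of VDR with the SRC2-3 coregulator peptide after a 2 h room-temperature incubation.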
G9a inh – G9a (human) methyltransferase inhibition. Potency, µM (series often up to 102 µM), for inactives: at the highest dose activity, negative = inhibition, most hits filed as inhibitors. AID 504332. actives 8.8% (n = 350,000). G9a H3K9 monomethylation, AlphaScreen, 2 h. Q96KQ7; note: % is set by controls: 0 for no effect and ±100 for the full control effect; nearly all actives have a fitted effect of over 75% in size
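AlphaScreen read-out: biotin-H3K9 peptide (500 nM) methylation by 20 nM enzyme with 20 uM SAM, 2 h at room temperature after 15 min compound preincubation; anti-monomethyl H3K9 antibody plus donor/acceptor beads, 10 min dark.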
JMJD2A Tudor – blocks the human JMJD2A Tudor domain | AlphaScreen JMJD2A-Tudor / H3K4me3 peptide binding | O75164 | AID 504339 | Potency, µM (highest dose often 114 µM), for inactives: at the top dose activity change, negative = inhibition, usual class: inhibitors | actives 4.4% (n = 390,000); note: % is set by controls: 0 for no effect and ±100 for the full control effect; nearly all actives have a fitted effect of over 50% in size
PLK1 PBD block – inhibitors of human PLK1 polo-box domain binding; actives 2.8% (n = 360,000); P53350; Plk1 PBD binding of FITC phosphopeptide, fluorescence polarization; Potency, µM, without a hit: max response, negative = inhibition, most hits filed as inhibitors; note: series mostly up to about 57 µM; % is set by controls: 0 for no effect and ±100 for the full control effect; nearly all actives have a fitted effect of over 65% in size
HP1b binding inh – blocks HP1-beta chromodomain binding to methylated histone tails; P83916; AlphaScreen HP1-beta / biotin-H3K9me3 peptide binding; Potency, µM (doses to about 114 µM), inactives show at the highest dose activity change, negative = inhibition, actives largely listed as inhibitors; actives 0.56% (n = 390,000); note: nearly all actives have a fitted effect of over 70% in size
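AlphaScreen: HP1-beta (50 nM) preformed 30 min with biotin-H3(1-18)K9me3 peptide (50 nM) in PBS pH 7.4, 0.01% Tween-20. Compound added for 30 min at RT, then streptavidin donor/nickel chelate acceptor beads (10 ug/mL) for 30 min.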
BAZ2B block – BAZ2B (human) inhibition; actives 4.4% (n = 360,000); Q9UIF8; Potency, µM (titrated, usually from 114 µM), for inactives: at the top dose activity change, negative = inhibition, most hits filed as inhibitors; AlphaScreen BAZ2B-H3K14Ac peptide displacement; note: % is set by controls: 0 for no effect and ±100 for the full control effect; nearly all actives have a fitted effect of over 60% in size
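Complex of BAZ2B and biotin-H3K14Ac (50 nM apiece) forms over 30 min at RT, then faces library compounds up to 110 uM for another 30 min; AlphaScreen beads added, 20 min dark incubation, luminescence read.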
* = called active by the depositor; u = inconclusive; x = no result given; ! = not active in a repeat; [ ] = dose if it differs, or a comment. Calls come from the whole dose curve; as a rule, active = well fitted curve in the direction sought with a large enough effect; inconclusive = small, poorly fitted or top-dose-only effect, or another doubt; inactive = no such curve, though single readings can be large; an effect the other way counts as inactive or inconclusive. Potency is the fitted concentration of half-maximal effect.

SMILES	VDR inhibitor	G9a inh	JMJD2A Tudor	PLK1 PBD block	HP1b binding inh	BAZ2B block
COc1ccc(-n2cnnc2SCC(=O)c2cc(C)n(Cc3cccs3)c2C)cc1	2%	u	u	-7%	3%	x
C=CCNc1nc2c3ccccc3n(C(C)=O)c2s1	-29%	32µM*	u	27µM*	-2%	u
N/C(=N\NC(=O)c1cccs1)c1cc2cc(Cl)ccc2oc1=O	-30%	14%[12.7 µM]	u	24µM*	-14%	-22%
CNCc1nc2ccccc2[nH]1	-3%	x	u	u	66%	u
Cc1ccccc1-c1cncnc1N(C)Cc1ccco1	40µM*	x	x	x	x	x
Cc1cccc(C#Cc2ccccc2)n1	-7%	20µM*!	u	-20%	55%	-8%
Cc1cccc(OCCSc2nc3ccc(NC(=O)COc4ccccc4)cc3s2)c1	-5%	5%[59 µM]	-14%	x	50%	u
CCC1CN(C(=O)NCc2ccccc2)c2ccccc2O1 (stereo not given)	-10%	-9%	-6%	1%	11%	9%
C#CCOCCOCCOCCNc1nc(N2CCN(C(=O)[C@H]([C@@H](C)CC)n3cc([C@@H](N)CO)nn3)CC2)nc(N2CCN(C(=O)[C@H](Cc3cc4ccccc4[nH]3)n3cc([C@@H](N)Cc4ccc(O)cc4)nn3)CC2)n1	x	u	x	x	x	14µM*
Cc1cc(CC(C)C)n(-c2nc3ccccc3c(=O)n2OCC(N)=O)n1	-15%	6%	5%[11.4 µM]	21µM*	-7%	-4%
COc1ccccc1C(=O)NC1(C(F)(F)F)C(=O)NC(C)=C1C#N (stereo not given)	5%	-1%[59 µM]	-18%	x	26%	3%
CCN(CC)c1ccc(N=Cc2ccc(N(CC)CC)cc2O)cc1	50µM*	u	40µM*	71%	u	18µM*
CC(=O)Cc1nsc(NC(=O)c2ccc(F)cc2)n1	-6%	0%	4%	9%	21%	-20%
Cc1nc2ccc(NC(=O)Cc3ccc4c(c3)OCCO4)cc2s1	14%	7%[59 µM]	-9%	-8%	22%	-22%
CCn1c(CSc2nc3ccccc3[nH]2)n[nH]c1=S	4%	u	6.3µM*	-5%	11%	-3%
O=C(CSc1nnnn1C1CC1)N1CCN(c2ccc(O)cc2)CC1	-15%	u	u	-10%	u	-5%
CCOc1cccc(C(=O)NC(=S)Nc2ccc3c(c2)OCCO3)c1	u	40µM*	u	-14%	u	u
O=C(O)c1ccc(-n2cccc2/C=C2/SC(=O)N(CC(=O)N3CCCC3)C2=O)cc1	8%	8.9µM*	10µM*	19µM*	14µM*	8.9µM*
CCOC(=O)N1CCN(Cc2cc(Cl)c3cccnc3c2O)CC1	9%	x	22µM*	-1%	6%	10µM*
NC(=O)c1sc2nc3c(c(-c4ccco4)c2c1N)CCC3	-7%	u	79µM*	u	0%	u
O=C(CSc1nnc(SCc2ccc(Cl)cc2)s1)N/N=C/c1ccc(C(=O)O)cc1	-7%	x	-18%	67µM*	26%	-17%
CCOC(=O)c1c(C)[nH]c(-c2csc(N)n2)c1C	-16%	28µM*	u	u	u	u
